Our source for the outcome and inhibition values is PubChem BioAssay.

Assay [1] concerns TRPC4 beta (transient receptor potential cation channel C4), mouse. The assay can be described thus: activators of mouse TRPC4 channel, confirmation, cell-based, Fluo4 calcium, HEK293 TRPC4beta/mu-opioid, duplicates, 10 µM (AID 2426;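 active means fluorescence ratio normalized to control raised more than 50% in primary screen plus both repeat runs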). The following applies: Fluo4 calcium fluorescence, at 10 µM; active compounds read high.
Assay [2] has as its system transient receptor potential cation channel C4 beta (TRPC4), mouse. The assay can be described thus: activators of mouse TRPC4 channel, confirmation, cell-based, second round, Fluo4, HEK293 TRPC4beta/mu-opioid, 1 µM (AID 2461;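 active means primary screen active and over 50% activation in each of two duplicate runs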). The following applies: Fluo4 calcium fluorescence, at 1 µM; active compounds read high.
The test system of assay [3] is TRPC4 (transient receptor potential cation channel C4 beta), mouse. Briefly: positive allosteric modulators of mouse TRPC4, confirmation, cell-based, second round, Fluo-4, HEK293 TRPC4beta/mu-opioid, 1 µM (AID 2554;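 active means primary screen hit whose fluorescence ratio, in both repeats, exceeds the weak agonist control mean by 3 SD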). To be noted: DAMGO EC20, Fluo-4 calcium flux, at 1 µM; active compounds read high. (Calcium assays in cells follow changes in intracellular calcium, usually with a dye or a luminescent sensor.)

The test system of assay [4] is TRPC4 beta (transient receptor potential cation channel C4), mouse. Briefly: positive allosteric modulators of mouse TRPC4, confirmation, cell-based, Fluo-4, HEK293 TRPC4beta/mu-opioid (AID 2555;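 active means primary screen hit whose calcium fluorescence ratio, in both repeats, exceeds the weak agonist control mean by 3 SD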). To be noted: DAMGO EC20, Fluo-4 calcium flux, at 10 µM; active compounds read high.
Assay [5] concerns the target Short transient receptor potential channel 4 (Mus musculus) (UniProt Q9QUQ5). Briefly: inhibitors of mouse TRPC4 channel, confirmation, cell-based, Fluo4, HEK293 TRPC4beta/mu-opioid (AID 2636;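 active means calcium signal cut by more than 3 SD below the full-agonist control yet still positive, in both repeats and the earlier primary screen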). To be noted: DAMGO, Fluo4 calcium flux, at 10 µM; active compounds read high.
The target is the same in assay [6]. Briefly: inhibitors of mouse TRPC4 channel, confirmation, cell-based, second round, Fluo4, HEK293 TRPC4beta/mu-opioid, 1 µM (AID 2637;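 active means calcium signal ratio cut to more than 3 SD under the fully stimulated control mean yet still positive, in both repeats and the primary screen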;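 on inhibition: percent of integrated ratio relative to wells lacking test compound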). To be noted: Fluo4 calcium flux, DAMGO, at 1 µM; active compounds read high.
For assay [7] the target is unchanged. The assay can be described thus: mouse TRPC4 channel activators, dose response, cell-based, HEK293 TRPC4/mu-opioid, Fluo-4 calcium (AID 434937;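 active means primary screen activator hit with a dose response curve and TRPC4 channel activation at any tested dose; inactive means no activation, no dose response, or not a primary hit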).
The target is the same in assay [8]. Briefly: TRPC4 positive allosteric modulators, dose response, cell-based, HEK293 TRPC4/mu-opioid, Fluo-4 calcium, EC20 DAMGO (AID 434941;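 active means earlier screen potentiator hit that boosts the TRPC4 ion channel at some dose, with a dose response; inactive means no potentiation, no dose response, or not a prior hit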;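 further: calcium entry triggered by an EC20 dose of DAMGO at the co-expressed mu-opioid receptor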).
The target of assay [9] is Short transient receptor potential channel 6 (Mus musculus) (UniProt Q61143). The assay can be described thus: inhibition of mouse TRPC6 channel, confirmation, selectivity assay for TRPC4 inhibitor project, cell-based, HEK293, membrane potential dye, duplicate (AID 434948;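 active means active in primary screen and both duplicates, each dropping signal beyond three positive-control SD with fluorescence still positive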). To be noted: HEK293 TRPC6, membrane potential dye fluorescence, at 10 µM, stimulated with maximal-effect acetylcholine; active compounds read high.
Short transient receptor potential channel 6 (Mus musculus), sequence (Q61143 whole entry, looked up): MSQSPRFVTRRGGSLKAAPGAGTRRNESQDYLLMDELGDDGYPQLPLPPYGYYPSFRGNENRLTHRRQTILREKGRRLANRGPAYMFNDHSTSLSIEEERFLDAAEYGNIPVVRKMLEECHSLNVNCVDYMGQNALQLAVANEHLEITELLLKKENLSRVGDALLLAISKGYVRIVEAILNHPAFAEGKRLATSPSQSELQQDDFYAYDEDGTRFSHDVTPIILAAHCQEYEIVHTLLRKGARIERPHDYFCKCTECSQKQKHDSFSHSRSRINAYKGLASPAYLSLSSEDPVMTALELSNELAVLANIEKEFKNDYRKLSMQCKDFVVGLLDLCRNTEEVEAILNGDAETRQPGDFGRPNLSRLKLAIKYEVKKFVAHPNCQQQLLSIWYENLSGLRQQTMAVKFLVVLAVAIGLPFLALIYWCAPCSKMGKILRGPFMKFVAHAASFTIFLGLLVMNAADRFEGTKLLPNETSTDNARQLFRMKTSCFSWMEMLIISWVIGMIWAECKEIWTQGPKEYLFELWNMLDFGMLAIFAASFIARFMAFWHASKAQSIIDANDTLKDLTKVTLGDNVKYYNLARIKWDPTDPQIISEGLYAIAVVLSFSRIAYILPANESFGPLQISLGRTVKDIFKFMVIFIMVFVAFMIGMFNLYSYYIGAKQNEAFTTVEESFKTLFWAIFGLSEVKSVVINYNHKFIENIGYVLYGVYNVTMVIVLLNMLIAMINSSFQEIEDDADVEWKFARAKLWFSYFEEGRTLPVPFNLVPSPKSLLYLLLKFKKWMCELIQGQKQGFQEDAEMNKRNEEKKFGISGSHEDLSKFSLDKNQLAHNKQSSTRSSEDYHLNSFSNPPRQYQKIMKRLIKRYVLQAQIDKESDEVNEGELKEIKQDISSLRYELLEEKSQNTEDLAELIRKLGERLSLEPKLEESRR

Assay [10] has the same target. The assay can be described thus: activation of mouse TRPC6 channel, confirmation, selectivity assay for TRPC4 activator project, cell-based, HEK293, membrane potential dye, duplicate (AID 434950). To be noted: HEK293 TRPC6, membrane potential fluorescence, at 10 µM; active compounds read high.
The target is the same in assay [11]. The assay can be described thus: TRPC6 potentiation by TRPC4 potentiator hits, confirmation, selectivity assay for TRPC4 potentiator project, HEK293 cells, membrane potential dye, duplicate (AID 434952;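 active means compound raising the membrane signal above positive-control mean plus 3 SD in both repeats, and a primary screen hit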). To be noted: HEK293 TRPC6, membrane potential dye fluorescence, at 10 µM, maximal acetylcholine added after compound; active compounds read high.
For assay [12], the target named is Short transient receptor potential channel 4 (Mus musculus) (UniProt Q9QUQ5). The assay can be described thus: calcium flux activators in TRPC4/5HT1a cells, counter-screen for TRPC4 activator project, cell-based, second counter screen, HEK293 TRPC4/5HT1a, Fluo-4 (AID 434977;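 active means calcium signal rise above buffer-control mean plus 5 SD in both duplicates, and also a hit in the primary screen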). The following applies: Fluo-4 calcium flux, at 10 µM; active compounds read high.
Short transient receptor potential channel 4 (Mus musculus), sequence (Q9QUQ5 whole entry, looked up): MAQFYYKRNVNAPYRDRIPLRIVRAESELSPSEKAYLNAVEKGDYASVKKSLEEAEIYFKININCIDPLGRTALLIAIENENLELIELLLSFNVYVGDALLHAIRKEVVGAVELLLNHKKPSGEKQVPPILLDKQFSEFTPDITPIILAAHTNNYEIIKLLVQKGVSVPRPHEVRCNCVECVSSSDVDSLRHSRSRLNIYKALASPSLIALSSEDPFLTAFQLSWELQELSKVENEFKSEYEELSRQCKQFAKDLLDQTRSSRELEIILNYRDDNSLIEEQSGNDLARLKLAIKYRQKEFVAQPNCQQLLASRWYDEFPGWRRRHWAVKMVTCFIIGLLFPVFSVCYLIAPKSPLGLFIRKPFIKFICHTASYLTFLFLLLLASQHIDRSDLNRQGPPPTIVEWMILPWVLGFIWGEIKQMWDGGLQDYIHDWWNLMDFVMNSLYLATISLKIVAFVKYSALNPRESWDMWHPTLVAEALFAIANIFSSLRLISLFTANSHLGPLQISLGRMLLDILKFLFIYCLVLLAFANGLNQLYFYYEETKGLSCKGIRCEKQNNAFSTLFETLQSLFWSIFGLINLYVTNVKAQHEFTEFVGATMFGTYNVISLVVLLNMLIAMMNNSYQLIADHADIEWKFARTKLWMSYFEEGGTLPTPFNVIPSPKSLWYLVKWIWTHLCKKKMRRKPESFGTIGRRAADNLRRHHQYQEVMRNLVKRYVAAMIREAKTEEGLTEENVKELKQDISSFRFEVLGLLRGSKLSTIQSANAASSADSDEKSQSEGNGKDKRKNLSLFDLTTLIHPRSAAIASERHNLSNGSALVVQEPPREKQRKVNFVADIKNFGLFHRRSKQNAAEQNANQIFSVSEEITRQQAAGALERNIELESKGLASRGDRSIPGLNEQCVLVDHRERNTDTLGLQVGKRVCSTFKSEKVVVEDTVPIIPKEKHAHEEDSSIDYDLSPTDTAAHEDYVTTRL
Assay [13] can be described thus: calcium flux inhibitors in TRPC4/5HT1a cells, confirmation, counter-screen for TRPC4 inhibitor project, cell-based, second counter screen, HEK293 TRPC4/5HT1a, Fluo-4 (AID 434978;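 active means primary screen active whose calcium signal fell more than 3 SD beyond the full-serotonin control mean in both duplicate plates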;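 on outcome: serotonin given first at submaximal then at maximal dose after compound preincubation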). To be noted: Fluo-4 calcium flux, at 10 µM, serotonin added to trigger calcium flux; active compounds read high.
Assay [14] relates to TRPC4 (mouse), co-expressed with 5HT1a in HEK293. Briefly: calcium flux potentiators in TRPC4/5HT1a cells, confirmation, counter-screen for TRPC4 potentiator project, cell-based, second counter screen, HEK293 TRPC4/5HT1a, Fluo-4 (AID 434979;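 active means signal rise over 3 SD above mean of control wells given weak agonist, in both repeats and first screen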). The following applies: Fluo-4 calcium flux, at 10 µM, serotonin added at its EC20 dose; active compounds read high.
A short description of assay [15]: calcium flux activation in mu-opioid HEK293 cells, confirmation, counter-screen for TRPC4 activator project, cell-based, HEK293 mu-opioid receptor line (AID 449723;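 active means hit in primary screen, with calcium signal over 5 SD above buffer well mean in both duplicates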;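 further: counter screen cells carry the mu-opioid receptor alone and lack TRPC4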). To be noted: Fluo-4 calcium fluorescence, at 10 µM; active compounds read high.
The nature of assay [16]: calcium flux enhancement in mu-opioid HEK293 cells, confirmation, counter-screen for TRPC4 allosteric potentiator project, cell-based, HEK293 mu-opioid receptor line (AID 449724;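 active means calcium signal rise more than 3 SD above the low-dose agonist control mean, in both duplicate plates and the primary screen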;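 further: HEK293 cells carrying mu-opioid receptor only with no TRPC4 channel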). The following applies: Fluo-4 calcium flux, at 10 µM, compound added before EC20 DAMGO stimulus; active compounds read high.

For some of these results: Entries with a potency or affinity are not part of this list. Activity calls are given as the source filed them.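 How the source made its calls, unless noted: active means membrane potential signal rise above negative control mean plus 3 SD in both duplicates, also active in the earlier TRPC4 screen; inactive means the rest.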

Regarding `CSC1=NC2(CCCCC2)C2=C(CCCC2)N1`, the result in assay [1], in assay [2], in assay [3], in assay [4], in [6] and in assay [7] was inactive. For the same molecule, the outcome in assay [8], in assay [9], in assay [10], in assay [11], in assay [12] and in assay [14] was inactive. Further, the result in [15] and in assay [16] was inactive. Moreover, the inhibition (as a rule, the drop in the measured response relative to a control, in per cent) in assay [5] was 96% (active); in assay [13] it was 33% (active).

For the molecule `CC(C)Sc1nc2sc3c(c2c2nnc(SCC(=O)NCc4ccco4)n12)CCCC3`, the outcome in [1], in assay [2], in [3], in assay [4], in [6] and in [7] was inactive. The result in [8], in [9], in assay [10], in assay [11], in [12] and in [14] was inactive. The outcome in assay [15] and in assay [16] was inactive. For the same molecule, the figures for the inhibition in [5] and in assay [13] were 78% (active) and 16.9% (active), respectively.

Take `O=C(Nc1ccccc1N1CCN(C(=O)c2ccccc2)CC1)c1ccc(Br)o1`: the result in assay [1], in [2], in assay [3], in assay [4], in assay [7] and in assay [8] was inactive. Moreover, the result in [9], in [10], in assay [11], in [12], in assay [14] and in assay [15] was inactive. In addition, the result in assay [16] was inactive. For the same molecule, the inhibition in assay [5] is 82% (active); in assay [6] it was 57% (active); in assay [13], 31.6% (active).

On to `CCOc1cc(CNCc2cccs2)ccc1OCC(=O)NC(C)(C)C`, for which the result in assay [1], in [2], in assay [3], in assay [4], in [7] and in assay [8] was inactive. Moreover, the molecule was called inactive in assay [9], in [10], in assay [11], in assay [12], in assay [13] and in assay [14]. The result in assay [15] and in assay [16] was inactive. Besides, the inhibition in assay [5] was 98% (active); in assay [6] it was 49% (active).

In the case of `CCC1CCCCN1Cc1nc2c(c(=O)n(C)c(=O)n2C)n1Cc1ccccc1` (stereo unspecified), the result in assay [1], in [2], in [3], in assay [4], in assay [6] and in assay [7] was inactive. Besides, the outcome in assay [8], in [9], in assay [10], in assay [11], in [12] and in [14] was inactive. For the same molecule, the outcome in [15] and in [16] was inactive. Also, the inhibition is 74% (active) in assay [5] and 38.1% (active) in assay [13].

As to `CCCOc1cccc(C(=O)NCCNC(=O)c2ccco2)c1`, the outcome in assay [1], in assay [2], in [3], in assay [4], in [5] and in assay [6] was inactive. The result in assay [7], in assay [8], in [9], in assay [10], in assay [11] and in [12] was inactive. The result in [13], in assay [14], in assay [15] and in [16] was inactive.

On to `CCCC[n+]1c2ccccc2cc2ccccc21`, for which the outcome in assay [1], in assay [2], in assay [3], in assay [4], in assay [7] and in assay [8] was inactive. Also, the outcome in [9], in assay [10], in assay [11], in assay [12], in assay [14] and in [15] was inactive. In addition, in [16], the result was inactive. The inhibition in [5] is 87% (active); in assay [6] it was 54% (active); in [13], 18.4% (active).

For `Cc1ccc(C(CNS(=O)(=O)c2ccc([N+](=O)[O-])cc2)N2CCN(C)CC2)cc1` (stereo unspecified), the result in assay [1], in assay [2], in [3], in assay [4], in [7] and in [8] was inactive. The call in assay [9], in [10], in [11], in [12], in [13] and in assay [14] was inactive. Further, the result in [15] and in assay [16] was inactive. The inhibition in [5] is 54% (active); in assay [6] it was 63% (active).

As for `CC1CCc2c(sc(/N=C/N(C)C)c2C#N)C1` (stereo unspecified), the result in assay [1], in assay [2], in assay [3], in assay [4], in [6] and in [7] was inactive. Also, the result in assay [8], in [9], in [10], in assay [11], in assay [12] and in [13] was inactive. Also, the outcome in assay [14], in [15] and in assay [16] was inactive. Also, the inhibition in assay [5] was 78% (active).

On to `O=[N+]([O-])c1cccc(-c2nnc(C3CC3)o2)c1`, for which the result in [1], in assay [2], in [3], in assay [4], in assay [7] and in [8] was inactive. Moreover, the molecule was called inactive in [9], in assay [10], in assay [11], in assay [12], in [13] and in assay [14]. The outcome in [15] and in [16] was inactive. Besides, the inhibition in assay [5] was 68% (active); in [6], 38% (active).

`CCCCOc1ccc(Nc2cc(Cl)ccc2C(=O)O)cn1`: the result in assay [1], in assay [2], in assay [3], in assay [4], in assay [5] and in assay [6] was inactive. In addition, the result in [7], in assay [8], in assay [9], in assay [10], in assay [11] and in assay [12] was inactive. In addition, the result in [14], in assay [15] and in assay [16] was inactive. The inhibition in assay [13] was 27.6% (active).

Consider `Cc1nc(Cl)nc(N(C)c2ccccc2)c1[N+](=O)[O-]`, for which the result in [1], in [2], in assay [3], in [4], in assay [7] and in [8] was inactive. The molecule was called inactive in assay [9], in [10], in assay [11], in assay [12], in [14] and in [15]. Besides, the result in assay [16] was inactive. Also, the inhibition in [5] was 97% (active); in assay [6], 49% (active); in assay [13], 43.6% (active).

Consider `N=c1c2c(n(Cc3ccc(Cl)cc3)c3c1CCC3)CCC2`, for which the result in assay [1], in assay [2], in assay [3], in assay [4], in [7] and in assay [8] was inactive. For the same molecule, the molecule was classed as inactive in [10], in assay [11], in [12], in assay [14], in [15] and in assay [16]. Further, the inhibition was 96% (active) in assay [5], 50% (active) in assay [6], 34.5% (active) in [9] and 10.6% (active) in assay [13].

Turning to `N#C/C(=N\Nc1cccc([N+](=O)[O-])c1)C(=O)c1ccc(Br)cc1`, the result in [1], in assay [2], in [3], in assay [4], in assay [6] and in [7] was inactive. For the same molecule, the result in [8], in assay [10], in assay [11], in [12], in assay [14] and in assay [15] was inactive. Further, the result in assay [16] was inactive. Also, the figures for the inhibition in [5], in assay [9] and in assay [13] were 98% (active), 21.5% (active) and 12.4% (active), respectively.

Consider `Cc1nc2ccccc2n1CC(O)COc1ccccc1Cl` (stereo unspecified), for which the outcome in assay [1], in assay [2], in [3], in [4], in [7] and in assay [8] was inactive. Also, the molecule was called inactive in assay [9], in [10], in [11], in assay [12], in assay [13] and in assay [14]. In addition, the result in [15] and in assay [16] was inactive. Further, the inhibition in [5] is 72% (active); in [6], 40% (active).

`CCCn1c(=N)n(CC(=O)C(C)(C)C)c2ccccc21`: the result in assay [1], in assay [2], in [3], in [4], in assay [6] and in [7] was inactive. Further, the outcome in assay [8], in assay [9], in [10], in assay [11], in assay [12] and in assay [14] was inactive. The outcome in assay [15] and in assay [16] was inactive. Besides, the inhibition in assay [5] is 92% (active); in assay [13] it was 42.4% (active).
